Assay results published in PubChem BioAssay.

target: Homeobox protein Hox-A13 (Mus musculus) (UniProt Q62424); experiment: disruptors of Hoxa13 oligonucleotide interaction – biochemical, fluorescence polarization, labeled oligonucleotide, primary screen (AID 1185); settings: Hoxa13:DNA binding, 15 min, higher = more signal, called active from +8 up or from −8 down
Sequence (Q62424 whole entry, looked up): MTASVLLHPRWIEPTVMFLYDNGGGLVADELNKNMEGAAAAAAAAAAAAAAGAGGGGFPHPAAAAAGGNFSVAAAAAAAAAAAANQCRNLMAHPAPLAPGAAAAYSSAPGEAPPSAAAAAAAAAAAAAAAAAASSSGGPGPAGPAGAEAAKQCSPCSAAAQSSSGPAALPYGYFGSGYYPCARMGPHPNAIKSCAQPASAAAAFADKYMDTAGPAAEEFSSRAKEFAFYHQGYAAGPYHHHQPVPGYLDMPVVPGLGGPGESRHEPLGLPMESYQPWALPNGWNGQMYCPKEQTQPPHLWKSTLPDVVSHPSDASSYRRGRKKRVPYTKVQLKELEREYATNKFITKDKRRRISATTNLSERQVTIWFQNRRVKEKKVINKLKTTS

z-score, inactive:
CCN1C(=O)[C@H]2[C@H]3[C@H](O)[C@H](O)CC(=NOC(C)CN4CCCCc5nc(C)c(C)cc54)[C@@H]3CC[C@H]2C1=O (some centres undefined) -1.48
CO[C@H]1COC(=O)[C@H](C)COC(=O)CC=C[C@@H](C)[C@H](OC)COC(=O)CC=C[C@@H]1C 0.149
CC(=O)OC[C@H]1O[C@H](CCON=C(C)CCC(=O)OC[C@H]2O[C@H](C#Cc3ccccc3)C=C[C@@H]2Oc2ccc(C)cc2)C=C[C@@H]1OC(C)=O -2.62
CC(=O)C[C@H](O)[C@@H](NC(=O)OC(C)(C)C)C(C)C 0.787
COC(=O)[C@H](C)NC(=O)CCC1CC(OC(=O)NCc2ccc3c(c2)OCO3)CC2(CCCC(COC(=O)NCCOc3ccccc3)O2)O1 (some centres undefined) -2.45
CC1(C)OCC(C(O)C2=CCCCC2=O)CO1 (centres undefined) -2.61
COC(=O)[C@@H]1CC[C@H](C)[C@@H](c2ccc(C)cc2)N1C(=O)c1ccc(C=NOC(C)CN2CCCCc3nc(C)c(C)cc32)cc1 (some centres undefined) -3.03
O=C1[C@H]2[C@H]3[C@H](O)[C@H](O)CC(=NOC[C@@H](O)COCc4ccco4)[C@H]3CC[C@H]2C(=O)N1C1CCCCC1 -0.271
CCCNC(=O)OC[C@H]1O[C@H](CCON=CC[C@@H]2C=C[C@H](OC(C)=O)[C@@H](COC(C)=O)O2)C=C[C@@H]1Oc1ccc(OC)cc1 -6.56
COc1ccc(COC(=O)NN=C2C[C@@H](O)[C@@H](O)[C@@H]3[C@@H]4C(=O)N(c5ccc(F)cc5F)C(=O)[C@@H]4CC[C@@H]23)cc1 -3.33
CC(C)=NOCc1ccc(-c2cc(-c3ccccc3)no2)cc1 0.736
CO[C@@H]1COC(=O)CC=C[C@@H](C)COC(=O)[C@H](COCc2ccccc2)NC(=O)CC=C[C@H]1C -0.119
CCOC(=O)[C@H](CC(C)C)NC(=O)CCC1CC(OC(=O)NCc2cccc3ccccc23)CC2(CCCC(COC(=O)NCCN3CCOCC3)O2)O1 (some centres undefined) -4.01
COCCNC(=O)OCC1CCCC2(CC(OC(=O)NCCc3ccc(F)cc3)CC(CCC(=O)N[C@@H](C)C(=O)OC)O2)O1 (some centres undefined) -3.44
CO[C@@H]1COC(=O)CC=C[C@@H](C)[C@@H]2C=C[C@H](O)[C@@H](COC(=O)[C@H](C)NC(=O)CC=C[C@H]1C)O2 -3.61
COc1ccc(O[C@H]2C=C[C@@H](c3ccccc3)O[C@@H]2COC(=O)N2CCCCC2)cc1 -3.83
COc1ccc(O[C@H]2C=C[C@@H](c3ccccc3)O[C@@H]2CON=C[C@@H](C)[C@H](OCc2ccccc2)C(C)C)cc1 -0.538
CC(CCN1CCCCc2nc(C)c(C)cc21)=NOC(C)CN1CCCCc2nc(C)c(C)cc21 (centres undefined) -5.75
CC=CC1=C(CO)[C@H](O)[C@H]2O[C@H]2[C@H]1O -0.532
CO[C@H]([C@@H](C)[C@H](OC)c1ccccc1)[C@H](C)[C@@H](OC)[C@H](C)C(C)=O -1.36
O=C1[C@H]2[C@H]3[C@H](O)[C@H](O)CC(=NOCc4ccccc4)[C@@H]3CC[C@H]2C(=O)N1C1CCCCC1 -5.72
CO[C@@H]1COC(=O)CCC[C@@H](C)[C@H](OC)COC(=O)[C@H](Cc2ccccc2)NC(=O)CC=C[C@H]1C -3.5
COc1ccc(-c2nc3c(c4c2C[C@H](C)OC4)CN(CCC(C)C)CC3)cc1 -5.51
CC(=O)O[C@H]1C2=C(C(=O)[C@@H]3O[C@@H]31)[C@H]1C(C)O[C@@H]2[C@@]23C(=O)[C@@H]4O[C@@H]4[C@@H](O)C2=CO[C@H](C)[C@@H]13 (some centres undefined) -0.465
CC(C)=CCCC(C)=CCON=C1[C@H]2CCn3c(=O)n(Cc4cc5c(cc4Cl)OCO5)c(=O)n3[C@H]2[C@H](O)[C@@H]2O[C@H]12 -1.16
c1ccc(C2NCCc3c2[nH]c2ccccc32)cc1 (centres undefined) -0.654
Cc1cc2c(nc1C)CCCN2CC(O)CN1CCN(C)CC1 (centres undefined) -3.1
COC(=O)[C@H](C)NC(=O)[C@@H](C)CO -1.61
C[C@H](c1ccccc1)N1C(=O)[C@H]2[C@H]3[C@H](O)[C@H](O)CC(=O)[C@@H]3CC[C@H]2C1=O -1.84
